High-throughput results deposited in PubChem by Broad Institute.
AF4-AF9 inh: MLL-AF4/AF9 protein interaction inhibition. actives 0.47% (n = 350,000). inhibition, % at 10 µM. AlphaScreen, biotin-AF4 peptide binding to FLAG-AF9. AID 651704. P42568;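 active = every replicate reaching a set inhibition limit, whatever the replicate mean, cut at about 25% in these data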;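 note: 0% = plate neutral control median and 100% = total signal loss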
RAD52 inh: RAD52 (human) annealing inhibition | recombinant RAD52 DNA annealing, FRET fluorescence | inhibition, % at 18.7 µM | actives 0.46% (n = 360,000) | AID 651710;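 active = every replicate showing at least 50% inhibition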
Target sequence (P43351 whole entry, looked up): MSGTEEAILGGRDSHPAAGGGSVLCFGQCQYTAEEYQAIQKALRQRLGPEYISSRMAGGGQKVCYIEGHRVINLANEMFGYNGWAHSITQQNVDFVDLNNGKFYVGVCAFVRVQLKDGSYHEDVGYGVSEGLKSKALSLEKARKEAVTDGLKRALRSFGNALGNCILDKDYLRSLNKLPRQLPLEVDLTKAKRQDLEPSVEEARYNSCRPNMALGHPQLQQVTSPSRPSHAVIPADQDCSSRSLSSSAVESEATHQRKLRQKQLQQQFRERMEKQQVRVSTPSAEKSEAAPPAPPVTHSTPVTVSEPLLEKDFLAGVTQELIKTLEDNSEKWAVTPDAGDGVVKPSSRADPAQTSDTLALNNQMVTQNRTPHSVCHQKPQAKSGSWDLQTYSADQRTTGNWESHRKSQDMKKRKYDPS
RAD54 branch: inhibitors of human RAD54 branch migration | Q92698 | RAD54 Holliday junction branch migration, FAM/BHQ fluorescence | inhibition, % at 10.4 µM | actives 0.14% (n = 360,000) | AID 602329;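 active = mean normalized replicate activity at least 40 and at least half of replicates scoring 40 or more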;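 note: 0% = median of neutral control wells and 100% = median of positive control wells; inhibitors cause a drop in the FAM fluorescence signal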
Glyco luc inh: N-linked glycosylation inhibition; reporter increase, % at 12.5 µM; D54 ERlucT glycosylation luciferase reporter, 24 h; percent of 100 nM tunicamycin response; AID 588692; actives 0.23% (n = 360,000);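 active = mean luciferase reporter signal, scaled so untreated is 0 and the glycosylation-blocking control 100, at or above a set limit in every replicate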;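 note: luciferase carries N-glycosylation sites so blocking glycosylation raises the light; 0% = median of neutral control wells and 100% = median of 100 nM tunicamycin wells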
Casp6 inh: caspase-6 (human) enzyme inhibition; AID 686996; actives 0.53% (n = 350,000); P55212; purified caspase-6, Z-VEID-R110 cleavage fluorescence; inhibition, % at 12.5 µM;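 active = mean inhibition across replicates at least about 35%, with every replicate also reaching that limit, limit read from the data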;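 note: 0% = median of neutral control wells and 100% = no fluorescence left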
Starred values were filed as active, the others as inactive; i = inactive; x = not tested or not shown; ! = a repeat was not active. Shown are actives, neighbours in structure and some others; about 1.2% of the full set was active somewhere.

SMILES | AF4-AF9 inh | RAD52 inh | RAD54 branch | Glyco luc inh | Casp6 inh
OCC1OC(n2ccc3c(SCc4ccccc4)ncnc32)C(O)C1O (centres undefined) | 2 | -20 | 7 | 32* | -2
O=C1C=C(N2CCOCC2)c2cccc3cccc1c23 | 8 | i | 1 | 4 | -8
O=C(C1CCCC1)N1CCC(CC2CC(c3cccc(Br)c3)=NO2)(C(=O)NCC2CCCCC2)CC1 (centres undefined) | 2 | -14 | -7 | -4 | -1
Cc1noc(C)c1S(=O)(=O)Nc1ccc2c(c1)CC(=O)N([C@H](C)CO)C[C@H](C)[C@@H](CN(C)S(=O)(=O)c1ccc(F)cc1)O2 | 0 | 7 | -4 | x | x
CCN(C(=O)C(C)N1C(=O)/C(=C/c2ccco2)SC1=S)C1CCS(=O)(=O)C1 (centres undefined) | 8 | -47 | -14 | 1 | 50*
C[C@@H]1CCCCO[C@H](CN(C)C(=O)CCCN(C)C)[C@H](C)CN([C@H](C)CO)C(=O)c2cc(NC(=O)Nc3cccc4ccccc34)ccc2O1 | -2 | 24 | 12 | x | 4
COc1ccc2c3c(n(C)c2c1)[C@@H](CO)N(Cc1ccc2c(c1)OCO2)CC31CCN(C(C)=O)CC1 | 2 | -8 | x | x | -2
Cc1ccc(S(=O)(=O)N[C@H]2CC[C@@H](CCn3cc(C4CCCC4)nn3)O[C@H]2CO)cc1 | 0 | 0 | x | x | 3
CC(Nc1ccc2ccccc2c1)C(=O)N/N=C/c1ccncc1 (centres undefined) | 4 | -14 | 3 | 6 | 61*
COc1ccc(CN(C)C[C@@H]2Oc3ccc(NC(=O)Nc4c(C)noc4C)cc3C(=O)N([C@H](C)CO)C[C@H]2C)cc1 | -2 | 0 | 56* | x | 3
CC(=O)N1CCC(C(=O)NCCOc2cccc(C)c2)CC1 | 26* | -4 | 2 | 2 | 3
CC(Cc1c[nH]c2ccccc12)C(=O)O (centres undefined) | -45 | 6 | -10 | 1 | 38*
C[C@@H]1CN([C@H](C)CO)C(=O)c2cccc(NC(=O)Nc3ccc(C(F)(F)F)cc3)c2O[C@H]1CN(C)C(=O)Nc1ccc2c(c1)OCO2 | x | x | -7 | x | x
O=C1CC(N2CCSCC2)C(=O)N1c1cccc(Cl)c1 (centres undefined) | -1 | -28 | x | 0 | 44*
CCCCCCCCCCOC(=O)Cn1c(COc2ccc(OC)cc2)[n+](C)c2ccccc21 | x | x | 58*! | 19 | x
CCC1C(=O)N=C(SCC(=O)Nc2nc3ccccc3s2)NC1=O (centres undefined) | 0 | -22 | -6 | 4 | 40*
NN1C(=O)/C(=C2/Sc3ccccc3N2CCCS(=O)(=O)O)SC1=S | 3 | -104 | 1 | 2 | 55*
Cc1ccc(NC(=O)N(CCCN2CCOCC2)Cc2cccnc2)cc1C | 39* | -2 | 3 | 0 | -2
O=C(O)c1cccc(Cn2c(Cl)c(/C=N/NC(=O)c3cc4ccccc4cc3O)sc2=O)c1 | 3 | -48 | -20 | 1 | 42*
O=C(Nc1ccc(F)cc1)N[C@H]1CC[C@H](CCNS(=O)(=O)c2ccccc2F)O[C@H]1CO | -1 | 5 | 1 | x | 1
Cn1c(=O)c2cc(NC(=S)NC3CCCCC3)ccc2n1Cc1ccc(F)cc1 | -1 | -17 | 3 | -2 | -2
Cc1noc(C)c1NC(=O)N(C)C[C@@H]1Oc2ncc(C#Cc3ccccc3)cc2C(=O)N([C@H](C)CO)C[C@@H]1C | 3 | -4 | -3 | x | -4
CCOc1cc2c3c(c1)C(C)=CC(C)(C)N3C(=O)C2=O | 16 | -13 | 12 | 15 | -4
O=Nc1c(O)ccc2cc(S(=O)(=O)O)ccc12 | x | x | 1 | -1 | x
O=c1c2ccccc2nc2n1CCC2 | x | x | x | 1 | x
CCOC(=O)C1CCN(C2=C(NS(=O)(=O)c3ccc(Br)cc3)C(=O)c3ccccc3C2=O)CC1 | 39* | -6 | -4 | 5 | 9
Cc1nnc(SCC(=O)NC2CCCCCC2)n1N | 1 | -7 | -2 | 0 | -16
NC(=O)C1CCN(C2=C(NS(=O)(=O)c3ccc(Br)cc3)C(=O)c3ccccc3C2=O)CC1 | 32* | 0 | 0 | 3 | 8
Cc1oc2c(cc(NS(=O)(=O)c3ccc(F)cc3)c3ccccc32)c1C(=O)O | 1 | -35 | -11 | 1 | x
